Out of some 340,000 compounds screened, about 1,000 (0.29%) were called active. Only a sample is shown. Measured potencies and affinities stand elsewhere. Values without a mark were called inactive. Cut-off read from the data, not from the text of the source: inconclusive = inhibition above about 27% without an active follow-up result; inactive = below that.
Assay: H1N1 influenza NS1A inhibitors, functional cell based assay (AID 504329)
Conditions: percent inhibition, at 12.5 µM, hits give high values

| SMILES | inhibition |
| --- | --- |
| CCN(CC)c1ccc(NC(=O)COC(=O)c2ccc3ccccc3n2)cc1 | 17.3% |
| COc1ccc(NC(=O)COC(=O)c2ccc3ccccc3n2)cc1 | -0.01% |
| O=C(Nc1ccn(CCCNCc2ccccc2)c(=O)n1)OCc1ccccc1 | -1.35% |
| CCN(CC)c1ccc(CN2CC=C(c3ccc(F)cc3)CC2)cc1 | 23.1% |
| COc1cc(CN2CC=C(c3ccc(F)cc3)CC2)cc(OC)c1 | -3.66% |
| N[C@@H](Cc1ccc(O)cc1)c1nnc([C@H](CO)NC(=O)C2CCNCC2)o1 | -21.5% |
| COc1ccccc1C=NNC(=O)c1ccccc1OCCOc1ccccc1 | -1.44% |
| COc1ccc(CCc2nnc(N)s2)cc1OC | -1.61% |
| CCOC(=O)c1cc(-c2ccc(Cl)s2)[nH]n1 | 0.06% |
| Cn1cccc1/C=C1\C(=O)NC(=O)N(Cc2ccco2)C1=O | 3.7% |
| O=C1NC(=O)N(Cc2ccco2)C(=O)/C1=C/C=C/c1ccco1 | -3.06% |
| NC(=O)C1CCN(/C=C2\C(=O)NC(=O)N(Cc3ccco3)C2=O)CC1 | -5.38% |
| CCN(CC)c1ccc(/C=C2/C(=O)NC(=O)N(Cc3ccco3)C2=O)cc1 | 7.25% |
| COC(=O)c1ccc(NC(=O)CNS(=O)(=O)c2cccs2)cc1 | 1.39% |
| COc1cc(NC(=O)c2ccccn2)cc(OC)c1OC | -8.83% |
| COc1cc(C(=O)N/N=C(\c2ccccc2)c2ccccn2)cc(OC)c1OC | 8.37% |
| COc1ccc(C(=O)N/N=C(\C)CC(=O)Nc2ccccn2)cc1OC | 1.35% |
| COc1ccc(C(=O)N/N=C/c2ccccn2)cc1OC | 0.68% |
| COc1ccc(NC(=S)N2CCN(Cc3ccccc3)CC2)c(OC)c1 | -3.28% |
| Fc1cccc(-c2oncc2-c2nnnn2-c2ccc(Cl)cc2)c1 | 12.9% |
| CCOC(=O)c1ccc(NC(=O)CCNS(=O)(=O)c2cc(Br)cnc2N)cc1 | 1.26% |

| SMILES | inhibition |
| --- | --- |
| O=C1C(Cl)=C(N2CCC(C(=O)O)CC2)C(=O)c2ccccc21 | 0.19% |
| CN1CCN(C2=C(Cl)C(=O)c3ccccc3C2=O)CC1 | -8.61% |
| C[C@H](CO)N1C[C@H](C)[C@H](CN(C)Cc2ccccc2)Oc2c(NC(=O)Nc3ccc(F)cc3)cccc2C1=O | -3.95% |
| Cc1ccc(C(=O)OCC(=O)c2ccc(Cl)s2)s1 | 1.17% |
| CC1(C)CC(NC(=O)C23CCC(C)(C2Br)C3(C)C)CC(C)(C)N1 (stereo unspecified) | -5.71% |
| CCN1C(c2ccccc2)=C(c2ccccc2)S/C1=C\C=C1/SC(=S)N(C)C1=O | 15.8% |
| CCN1C(=O)/C(=C/C=C2/Sc3ccc4ccccc4c3N2CCO)SC1=S | -5.98% |
| CCCCCC/C=C/c1ccc(OC)c([C@H]2[C@H]3C=CC[C@@H](C)[C@@H]3C(=O)N2Cc2ccccc2)c1 | 6.03% |
| CCN1/C(=C\c2ccc3ccccc3[n+]2CC)Sc2cc(C)ccc21 | 11.8% |
| CCN1/C(=C/c2ccc3cc(C)ccc3[n+]2CC)Sc2cc(C)ccc21 | 19.4% |
| Cc1cc(C)nc(NS(=O)(=O)c2ccc(NS(=O)(=O)c3ccc(C#N)cc3)cc2)n1 | -5.4% |
| COC(=O)CNC(=O)CN(c1ccc(OC)cc1OC)S(=O)(=O)c1ccccc1 | -1.66% |
| Cc1cccc(NC(=O)Cn2c(O)c(N=NC(=O)c3ccncc3)c3ccccc32)c1 | -15.6% |
| CN1CCc2c(sc3c2C(=O)NC(c2ccccc2)N3)C1 (stereo unspecified) | -3.09% |
| O=C1NC(c2cccs2)Nc2sc3c(c21)CCCC3 (stereo unspecified) | 3.69% |
| CN1CCc2c(sc3c2C(=O)NC(c2cccs2)N3)C1 (stereo unspecified) | 1.19% |
| O=C1NC(c2ccncc2)Nc2sc3c(c21)CCCC3 (stereo unspecified) | 2.95% |
| CCN1C(=O)/C(=C2\SC(N3CCOCC3)=NC2=O)c2ccccc21 | 23.1% |
| CCCCN1C(=O)/C(=C2\SC(N3CCOCC3)=NC2=O)c2ccccc21 | 8.19% |
| CN1C(=O)/C(=C2\SC(N3CCCCCC3)=NC2=O)c2ccccc21 | 20.3% |
| CCN1C(=O)/C(=C2\SC(N3CCCCC3)=NC2=O)c2ccccc21 | 14.1% |

| SMILES | inhibition |
| --- | --- |
| COC(=O)c1sccc1NC(=O)c1ccc(Br)o1 | 3.08% |
| Cc1nc2ccccc2c(=O)n1NC(=O)c1cc(Br)ccc1Cl | 3.26% |
| CCOC(=O)c1c(NC(=O)CNCCO)sc(C)c1C | -0.57% |
| CN(CCCNC(=O)c1cc2c(=O)[nH]c3ccccc3c2n1C)Cc1ccccc1 | -0.58% |
| CCN1CCN(C(=O)c2cc(-c3ccc(Cl)s3)nc3ccccc23)CC1 | -3.92% |
| COc1cc(C(=O)OCC(=O)NC(=O)c2cccn2C)ccc1OC(F)F | 5.75% |
| COc1ccc2nc(-c3ccccn3)[nH]c2c1 | -6.69% |
| COc1ccc(Oc2ccccc2/C=N/O)cc1 | -9.31% |
| CC(C)(C)c1cc(=O)[nH]c(SCc2ccccc2)n1 | -17.8% |
| Cn1nc(C(F)(F)F)c(CO)c1Sc1ccc(F)cc1 | 5.51% |
| CC[n+]1cc(C)ccc1/C=C/c1ccc(N(C)C)cc1 | -3.01% |
| CC[n+]1c(SC)ccc2cc(OC)ccc21 | -5.15% |
| CN(C)c1ccc(/C=C/c2nc3ccccc3c(=O)[nH]2)cc1 | -10.6% |
| C[n+]1c(/C=C/c2ccc3c(c2)OCO3)ccc2ccccc21 | 8.1% |
| CC[n+]1c(/C=C/c2ccc(OC)c(OC)c2)ccc2ccccc21 | 3.91% |
| CN(C)c1ccc(/C=C/c2ccc3ccccc3n2)cc1 | -37.5% |
| CN(CCCS(=O)(=O)[O-])c1ccc(/C=C/c2ccc3ccccc3[n+]2C)cc1 | -6.52% |
| CC[n+]1c(/C=C/c2ccc(OC(C)=O)c(OC)c2)ccc2ccccc21 | 18.9% |
| O=C(Nc1nc2ccccc2[nH]1)NC1CCCCC1 | -9.13% |

— PubChem BioAssay AID504329 (Southern Research Specialized Biocontainment Screening …, 2011)
